Hits are enriched below; roughly 2.7% of the tested compounds scored in any of these assays.
MPTP inh: inhibitors of mitochondrial permeability transition pore; isolated mouse mitochondria, Ca2+ swelling absorbance, 30 min; AID 602449; actives 1.4% (n = 360,000); inhibition, % at 10 µM;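 active means inhibition of 50% or more, scaled per plate between neutral and stimulator controls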;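 further: 0% = DMSO wells given calcium and 100% = 1 mM EGTA wells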
F508del corr: CFTR F508del correction in bronchial cells; actives 0.36% (n = 350,000); activity (quench increase), % at 7.58 µM; AID 720511; CFBE cells, YFP halide quenching; stimulated with forskolin plus potentiator P3; % fluorescence drop versus neutral controls;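 active means mean added fluorescence quench of at least 8% versus neutral control, with both replicates also reaching 8%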;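 further: cells transiently co-express mutant CFTR-F508del with the halide-sensitive YFP; corrector assay measuring rescue of mutant channel to the surface after 24 h compound exposure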
SKN-1 block: blocks SKN-1 activity in C. elegans. actives 0.49% (n = 360,000). C. elegans VP596 Pgst-4::GFP/RFP ratio, acrylamide-induced, 24 h. inhibition, % at 21.8 µM;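 active means interference check ratio from 0.5 to 1.5 plus GFP to RFP signal ratio inhibition reaching or exceeding a fixed threshold, cut at about 30% in these data, passing the limit was not always enough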
NRP1-CendR mod: NRP-1/CendR interaction modulation; FAM-RPARPAR peptide binding to NRP-1, fluorescence polarization; O14786; actives 0.85% (n = 360,000); inhibition, % at 25 µM;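 active means inhibition or corrected inhibition above about 18%, plus a signal ratio from 0.5 to 1.5, limit read from the data, passing the limit was not always enough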
Target sequence (O14786 whole entry, looked up): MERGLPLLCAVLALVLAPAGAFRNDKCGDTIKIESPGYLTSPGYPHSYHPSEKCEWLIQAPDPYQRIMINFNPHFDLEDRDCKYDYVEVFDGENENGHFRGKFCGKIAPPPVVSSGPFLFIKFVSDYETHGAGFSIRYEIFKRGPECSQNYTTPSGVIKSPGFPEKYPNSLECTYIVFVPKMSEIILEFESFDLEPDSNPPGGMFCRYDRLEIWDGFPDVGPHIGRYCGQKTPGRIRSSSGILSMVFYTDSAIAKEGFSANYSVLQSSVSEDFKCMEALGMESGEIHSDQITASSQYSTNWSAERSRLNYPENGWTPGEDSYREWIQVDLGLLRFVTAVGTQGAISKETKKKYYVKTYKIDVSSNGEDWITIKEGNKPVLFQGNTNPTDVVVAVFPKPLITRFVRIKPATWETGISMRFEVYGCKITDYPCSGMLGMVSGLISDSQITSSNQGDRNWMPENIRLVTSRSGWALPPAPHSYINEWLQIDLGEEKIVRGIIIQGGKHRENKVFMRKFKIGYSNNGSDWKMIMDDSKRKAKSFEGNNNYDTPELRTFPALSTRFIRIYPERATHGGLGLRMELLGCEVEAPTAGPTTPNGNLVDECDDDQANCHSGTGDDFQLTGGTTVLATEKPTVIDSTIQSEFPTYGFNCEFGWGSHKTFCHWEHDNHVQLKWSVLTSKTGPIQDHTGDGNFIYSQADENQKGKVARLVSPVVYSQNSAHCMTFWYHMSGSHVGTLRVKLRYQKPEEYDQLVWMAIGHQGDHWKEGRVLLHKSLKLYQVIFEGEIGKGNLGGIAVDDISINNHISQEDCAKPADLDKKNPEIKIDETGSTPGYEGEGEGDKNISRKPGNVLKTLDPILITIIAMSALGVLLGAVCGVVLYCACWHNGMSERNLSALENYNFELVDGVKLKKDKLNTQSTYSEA
ATG4B inh: inhibitors of human ATG4B cysteine protease; inhibition, % at 8.33 µM; ATG4B cleavage of LC3-PLA2, NBD-HPC fluorescence, 1 h; actives 0.51% (n = 340,000); Q9Y4P1; in the data active means inhibition above about 40%
* = called active by the depositor; · = no result shown.

SMILES | MPTP inh | F508del corr | SKN-1 block | NRP1-CendR mod | ATG4B inh
CC(C)OC(=O)N(C)C[C@H]1OCc2cnnn2CCCC(=O)N([C@@H](C)CO)C[C@@H]1C | · | 2 | · | · | ·
Cc1ccc(OCC(=O)Nc2ccc(C)c(S(=O)(=O)N3CCCCCC3)c2)c([N+](=O)[O-])n1 | 0 | -3 | -3 | 32* | -1
CN(C)CC(=O)N[C@@H]1C=C[C@H](CC(=O)NCc2ccc(Cl)cc2)O[C@@H]1CO | · | 0 | · | · | ·
Cc1sc(NC(=O)c2ccco2)c(C(c2cccnc2)N2CCN(C)CC2)c1C (stereo not drawn) | 0 | · | 17 | 6 | -8
COC(=O)C1=C(C)NC(C)=C(C(=O)OC)C1c1ccc(OC(=O)c2ccco2)cc1 | -8 | · | 35* | 6 | 9
CCN(CC)c1ccc(S(=O)(=O)N2CCOCC2)cc1NC(=O)CN1C(=O)NC2(CCCC2)C1=O | 1 | 0 | -5 | 11 | -6
Cc1cc2[nH]c3c(c[n+](C)c4ccccc34)c2cc1C | -3 | 24* | 30 | -5 | 8
COc1ccc(CCNCC(O)COc2cccc(Br)c2)cc1OC (stereo not drawn) | 1 | -1 | 0 | 5 | -1
CC(=O)N(C)C[C@H]1Oc2cc(-c3ccccc3C)ccc2S(=O)(=O)N([C@H](C)CO)C[C@H]1C | · | -2 | · | · | ·
C[C@H]1CN([C@@H](C)CO)C(=O)c2cccc(NC(=O)NC3CCCCC3)c2O[C@H]1CN(C)C(=O)NC1CCCCC1 | · | 0 | · | · | ·
O=C(Nc1ccc(Cl)cc1)NC1CCCCNC1=O (stereo not drawn) | 2 | 1 | 36* | 3 | -4
CN(C)c1ccc(-c2c(-c3ccc4c(c3)OCO4)noc2-c2ccsc2)cn1 | 0 | · | -16 | 11 | -1
O=C(C[C@@H]1C[C@H]2c3cc(NC(=O)NC4CCCC4)ccc3O[C@H]2[C@@H](CO)O1)NCc1ccccc1F | · | 1 | · | · | ·
C=CCn1cc(-c2cccc(Cl)c2)cc(C#N)c1=O | -4 | · | 40* | 5 | -2
O=C(NCc1ccc2c(c1)OCO2)c1cccc(N2CCCC2=O)c1 | -1 | · | 43* | -5 | 3
C[C@H]1CN([C@@H](C)CO)S(=O)(=O)c2ccc(C3=CCCCC3)cc2O[C@H]1CN(C)Cc1cccnc1 | · | 0 | · | · | ·
C[C@H]1CN([C@@H](C)CO)C(=O)c2cc(NC(=O)Nc3ccccc3)ccc2O[C@H]1CN(C)C(=O)Nc1ccccc1 | · | -1 | · | · | ·
Cc1cccc(Oc2ccc(Cl)cc2N)c1 | 1 | -1 | -5 | 29* | 11
CSCCC(NC(=O)c1ccc(Cl)cc1Cl)C(=O)NCC(c1cccs1)N(C)C (stereo not drawn) | 0 | 2 | -4 | 26* | 1
COc1cc(/C=C2/SC(=O)NC2=O)ccc1OCc1ccccc1 | 3 | 3 | -10 | -24 | 5
CCCNC(=O)C[C@H]1CC[C@@H]2[C@@H](COc3ccc(NC(=O)Nc4cccc(C)c4)cc3C(=O)N2C)O1 | · | 0 | · | · | ·
CC1=C(C(=O)N2CCOCC2)CC(CC(=O)NCCc2ccccn2)C(=O)N1Cc1ccccc1 (stereo not drawn) | -2 | 0 | 13 | 26* | ·
C[C@@H]1CN([C@@H](C)CO)C(=O)c2cc(NC(=O)c3ccncc3)ccc2O[C@H]1CN(C)S(C)(=O)=O | · | 2 | · | · | ·
O=C(COc1ccccc1O)N1CCN(C(=O)c2ccco2)CC1 | 3 | · | -7 | 32* | 2
CSCC[C@H](N)C(=O)N1CCC(C(=O)N[C@@H](Cc2c[nH]c3ccccc23)C(=O)O)CC1 | 0 | 3 | 36* | 13 | 2
SMILES | MPTP inh | F508del corr | SKN-1 block | NRP1-CendR mod | ATG4B inh
N#Cc1cc(-c2ccccc2)nn1-c1ccccc1 | 0 | · | 35* | 15 | -9
Cn1cccc1/C=C1\SC(=S)N(NC(=O)c2ccccc2O)C1=O | 6 | 1 | 9 | -132 | 9
CC(=O)N1CC(C)Sc2ccc(S(=O)(=O)NC3CCCCC3C)cc21 (stereo not drawn) | 0 | 4 | 11 | 21* | -2
O=[N+]([O-])c1ccccc1-c1nc(-c2ccc(Br)o2)no1 | 0 | · | 58* | -4 | 20
COc1ccc(-c2nc3ccccc3nc2-c2ccc(OC)c(OC)c2)cc1OC | 1 | -8 | 9 | 10 | -2
CCC(C)[C@H](NC(=O)Nc1ccc(S(N)(=O)=O)cc1)C(=O)O (stereo partly drawn) | 0 | · | 1 | 0 | -4
CCCNC(=O)Nc1ccc2c(c1)OC[C@H](C)N(C(=O)C1CCC1)C[C@@H](C)[C@H](OC)CN(C)C2=O | · | -1 | · | · | ·
COCC(=O)Nc1ccc2c(c1)OC[C@H](C)N(Cc1ccccc1F)C[C@H](C)[C@@H](OC)CN(C)C2=O | · | -2 | · | · | ·
CN1CCc2cc3c(c4c2[C@H]1[C@H](O)c1ccccc1-4)OCO3 | 0 | 3 | 24 | 47* | -9
CO/N=C/c1ccc(N2CCN(C(=O)c3ccc(F)cc3)CC2)c([N+](=O)[O-])c1 | 9 | · | -15 | -7 | -1
COc1ccc(/C=N\NS(=O)(=O)c2ccc(Cl)cc2)cc1COc1ccccc1[N+](=O)[O-] | -1 | · | -10 | 24* | -18
O=C(N/N=C/c1cccc2ccccc12)c1cc(C2CC2)[nH]n1 | -1 | 1 | 6 | 22* | 21
CCCNC(=O)[C@@H]1[C@@H](CO)[C@@H]2Cn3c(ccc(C4=CCCC4)c3=O)[C@H]1N2C(=O)C1CC1 | · | 0 | · | · | ·
CC(=O)N(C)C[C@@H]1Oc2ncc(C#C[C@@H](C)O)cc2C(=O)N([C@@H](C)CO)C[C@H]1C | · | 0 | · | · | ·
CC(=O)N/N=C/c1cc(C(C)C)cc(/C=N/NC(C)=O)c1O | -1 | -2 | 4 | 41* | -13
C[C@@H]1CCCCO[C@H](CN(C)C(=O)c2ccccc2)[C@H](C)CN([C@@H](C)CO)C(=O)c2cc(NC(=O)c3ccccc3)ccc2O1 | · | 0 | · | · | ·
CCCCN1C(C)=CC(=C2C(=O)c3ccccc3C2=O)C=C1C | 0 | 4 | 38* | 15 | -20
Cc1cc(C(F)(F)F)n2ncc(-c3ccc(F)cc3)c2n1 | -2 | · | 40* | -4 | -11
CN1CCN(C2=C(Cl)C(=O)N(c3ccc(Cl)cc3)C2=O)CC1 | 3 | · | 0 | -27 | 1
Cc1cc(C(=O)CCC(=O)NC(C)c2ccc(S(N)(=O)=O)cc2)c(C)s1 (stereo not drawn) | 0 | 8.8* | -6 | 0 | 0
Cc1ccccc1NC(=O)Cc1nc(COC(=O)c2cccc(O)c2)cs1 | -1 | -2 | 42* | 5 | -6
C[C@@H]1CCCCO[C@@H](CN(C)C(=O)c2ccccc2)[C@H](C)CN([C@@H](C)CO)C(=O)c2cc(NC(=O)Nc3ccccc3)ccc2O1 | · | 1 | · | · | ·
O=C1NN(c2cccc(Br)c2)C(=O)/C1=C\c1ccc(O)cc1 | 2 | 8.6* | 1 | -26 | -6
O=C(CN1C(=O)CCS(=O)(=O)c2ccccc21)NCc1ccccc1 | -4 | · | 37* | 4 | -12
COc1cc(C(=O)NCC2CCCO2)ccc1OCc1ccc(Cl)cc1 (stereo not drawn) | -3 | 11* | 6 | -8 | -5
O=C([C@@H]1[C@@H](CO)[C@@H]2Cn3c(ccc(-c4cncnc4)c3=O)[C@@H]2N1CC1CC1)N1CCCCC1 | · | -1 | · | · | ·

Bioassay records: PubChem, several laboratories
